KKLEB cytotox: cytotoxicity in KKLEB CF airway cells, primary screen, cytotoxicity control for CF NF-kB inhibitor project, cell-based, uHTS, fluorescence assay plates | KKLEB CF airway cells viability, ATPlite luminescence, overnight; hits give low values; cells stimulated with P. aeruginosa culture filtrate | AID 602141, 2011 | actives 0.36% (n = 360,000) | activity change (cytotoxicity), % at 5 µM;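 active means corrected activity change at or below -50% at 5 µM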
Beta2AR agonist: beta2AR agonists driving receptor internalization, primary screen, cell-based, FAP fluorogen, flow cytometry; Am2.2-beta2AR cells; actives 0.43% (n = 340,000); response, % (test concentration not listed); Beta-2 adrenergic receptor (Homo sapiens), P07550;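 active means response above a set limit, near 3 SD of response in nonfluorescent compounds, cut at about 42% in these data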
Target sequence (P07550 whole entry, looked up): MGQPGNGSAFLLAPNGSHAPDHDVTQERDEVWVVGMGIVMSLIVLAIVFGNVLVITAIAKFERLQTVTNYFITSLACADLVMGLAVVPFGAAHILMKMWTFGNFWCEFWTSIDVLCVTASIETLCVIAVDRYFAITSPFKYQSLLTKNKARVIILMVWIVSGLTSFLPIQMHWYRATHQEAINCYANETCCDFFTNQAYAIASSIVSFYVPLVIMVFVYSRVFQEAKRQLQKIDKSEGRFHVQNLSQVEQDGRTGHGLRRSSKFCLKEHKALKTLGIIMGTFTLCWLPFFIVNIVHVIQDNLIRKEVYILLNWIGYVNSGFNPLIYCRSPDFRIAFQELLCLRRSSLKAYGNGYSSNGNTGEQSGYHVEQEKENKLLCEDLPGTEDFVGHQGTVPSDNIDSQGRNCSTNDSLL
Peg3 promoter: Peg3 promoter-driven luciferase inhibitors, primary screen, cell-based, HeLa, luciferase luminescence. HeLa PEG-Prom luciferase reporter, overnight. inhibition, % at 20 µM. actives 1.7% (n = 360,000);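 active means inhibition of at least 50% at 20 µM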
CF NFkB block: inhibitors of PAF-induced NF-kB signaling, primary screen, cell-based, GFP fluorescence, uHTS; KKLEB NF-kB-GFP reporter, GFP fluorescence overnight; inhibition, % at 5 µM; actives 0.86% (n = 360,000); AID 588850, 2011;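 active means at least 50% inhibition at 5 µM, scaled per plate between neutral and stimulator controls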;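 further: PAF is a Pseudomonas aeruginosa culture filtrate used as stimulus; plate controls were PAF-stimulated DMSO wells for no effect and unstimulated DMSO wells for full effect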
TRPM1 prom inh: inhibitors of MITF-dependent TRPM1 promoter reporter, primary screen, cell-based, SK-MEL-5, single point, luciferase; AID 488899, 2010; actives 0.83% (n = 330,000); inhibition, % at 12.5 µM; SK-MEL-5 TRPM1 promoter luciferase, 24 h;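 active means mean inhibition across replicates of 60% or more, whatever share of single replicates reaches that level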
HIF-2a block: HIF-2a reporter inhibitors, primary screen, luminescence, 786-0 RCC cells | inhibition, % at 18.8 µM | AID 624352, 2012 | 786-0 RCC cells HIF-2a reporter, luciferase luminescence, overnight | actives 0.72% (n = 360,000);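 active means inhibition of the luminescence signal of 40% or more relative to plate controls, in a single-dose primary screen at 18.75 µM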
Beta2AR ag CP1: beta2AR agonists via receptor internalization, confirmation, cell-based, FAP fluorogen, flow cytometry, single point, cherry pick 1; percent response (surface receptor), % at 10 µM; actives 25% (n = 1,100); shares compounds with Beta2AR agonist; AID 540358, 2011; Am2.2-beta2AR cells, FAP surface receptor; hits give low values;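 active means surface receptor percent response at or below 58%, roughly 3 SD from nonfluorescent compounds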
FAP fluor counter: flagged in Am2.2 fluorescence counterscreen for beta-2AR agonists; shares compounds with Beta2AR agonist; Am2.2 cells, FAP fluorogen flow cytometry; hits give low values; calls only at 10 µM; 1,100 tested, under 10 active;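 active means percent response below a set limit in fluorescence channel 1 and below 50% in channel 8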
* hit, by the source's call; i = inactive; nt = no result given. Only some compounds are listed: those with a hit (about 2.8% of all), similar ones and a draw of the others.

SMILES	KKLEB cytotox	Beta2AR agonist	Peg3 promoter	CF NFkB block	TRPM1 prom inh	HIF-2a block	Beta2AR ag CP1	FAP fluor counter
CN1CCN(CCc2nc3cc(NC(=O)COc4ccc(Cl)cc4)ccc3n2C)CC1	-3.4	47.2*	4.2	1.8	3.2	-0.8	96.8	i
CCCCCCCCCC(=O)OCC(O)CO (stereo not drawn)	22.7	0.8	7.1	-4.9	4.8	-3.1	nt	nt
O=C(Nc1ncc2c(n1)CC(c1cccc(Cl)c1)CC2=O)c1ccco1 (stereo not drawn)	4.4	43.1*	13.0	-0.2	6.3	7.3	75.4	i
Cc1cc(S(=O)(=O)N2CCOCC2)ccc1OCC(=O)Nc1ccc(F)c(Cl)c1	0.1	-0.1	-10.8	6.5	-9.0	19.4	111.5	i
COc1cc(C=O)ccc1OCCCOc1ccc([N+](=O)[O-])cc1	4.8	1.6	0.4	-27.6	9.2	0.2	nt	nt
Cc1nc2ccc(-c3nc4cc(N)ccc4o3)cc2[nH]1	6.9	42.7*	-115.4	-20.4	7.0	7.2	117.8	i
C[C@@H]1CN([C@H](C)CO)C(=O)CCCn2cc(nn2)CO[C@H]1CN(C)C(=O)Nc1ccccc1F	4.6	nt	-1.9	-12.7	nt	1.0	nt	nt
COc1ccc(NC(=O)c2cccc(N3C(=O)C4C5CCC(C5)C4C3=O)c2)cc1 (stereo not drawn)	2.0	2.8	4.8	22.6	-5.9	1.4	nt	nt
c1ccc(CSc2nnnn2-c2cccc3ccccc23)nc1	2.0	43.3*	1.2	0.0	-0.6	-6.9	38.9*	i
CC(=O)Nc1ccc(C(=O)N2CCCC(c3cc(C(=O)Nc4ccccc4Cl)no3)C2)cc1 (stereo not drawn)	10.0	nt	-28.1	6.8	nt	-45.0	nt	nt
CCOc1ccc(-n2c(Cc3cc(=O)[nH]c(=O)[nH]3)nnc2SCC(=O)NC2CCCC2)cc1	-0.7	1.9	-0.2	-21.8	nt	11.1	nt	nt
O=C(Cn1cc2c(n1)CCCC2)NCc1ccccn1	13.5	99.7*	-2.4	-24.6	-6.8	9.0	105.0	i
COc1ccc(/C=C(\NC(=O)c2ccco2)C(=O)N2CCOCC2)cc1	6.1	-5.3	4.5	-16.0	-2.3	5.1	nt	nt
S=c1nc(C2COc3ccccc3O2)[nH][nH]1 (stereo not drawn)	8.1	3.9	-19.9	-6.3	-2.1	-50.8	nt	nt
O=C(O)c1sc2cc(C(F)(F)F)cnc2c1-c1ccccc1	1.4	5.7	15.8	0.0	7.3	21.6	nt	nt
CC(=O)Nc1cc(C(=O)OC(C(=O)c2ccccc2)c2ccccc2)ccc1C (stereo not drawn)	-0.2	120.8*	9.7	4.6	-2.7	-5.0	21.6*	i
C=CCn1c(C)cc(C(=O)COc2ccc(N(C)S(=O)(=O)c3ccc(NC(C)=O)cc3)cc2)c1C	-7.2	44.2*	7.9	18.0	13.6	2.1	129.6	i
O=C(CN1CCc2ccccc2C1)Nc1ccccc1N1CCCCCC1	-3.5	110.0*	28.0	16.9	13.1	4.1	96.7	i
O=C(c1ccc(OC2CCN(Cc3cccc(OCCO)c3)CC2)cc1)N1CCCC1	-3.1	2.1	-18.5	12.5	-4.9	1.7	111.1	i
Cc1ccc(-c2nc3ncccc3o2)cc1NC(=O)c1sc2ccccc2c1Cl	-1.2	45.5*	78.0*	-1.8	45.0	8.3	74.4	i
COC(=O)Nc1ccc(S(=O)(=O)N2CCCc3cccc(O)c32)cc1	-28.6	52.3*	14.2	25.1	nt	9.1	81.7	i
CC1=CC(C)(C)Nc2ccc(C)cc21	2.4	4.2	6.5	6.3	-8.1	6.3	nt	nt
O=C(Nc1ccccc1C(=O)O)c1cccc(N2C(=O)c3ccccc3C2=O)c1	4.2	-10.2	-1.7	9.4	-9.6	24.6	78.7	i
O=C(COc1ccc(F)cc1)N(Cc1cccc(Br)c1)C1CCS(=O)(=O)C1 (stereo not drawn)	-6.6	52.8*	9.8	24.3	2.2	7.5	109.0	i
COC(=O)c1ccc(/C=C/c2nc3ccccc3c(=O)[nH]2)cc1	-3.5	1.5	-86.5	0.7	-66.1	-76.0	nt	nt
SMILES	KKLEB cytotox	Beta2AR agonist	Peg3 promoter	CF NFkB block	TRPM1 prom inh	HIF-2a block	Beta2AR ag CP1	FAP fluor counter
CCOC(=O)Cn1nc(C)n(-c2ccc(C(C)(C)C)cc2)c1=O	-2.1	51.0*	-8.9	7.9	8.4	17.6	108.6	i
COc1cccc(CN(C)C[C@@H]2OCc3cnnn3CCCC(=O)N([C@@H](C)CO)C[C@H]2C)c1	-10.1	nt	-3.8	4.0	nt	-1.5	nt	nt
O=C(Cn1nc(-c2ccccc2)ccc1=O)Nc1ccc(NC(=O)c2ccccn2)cc1	-28.6	125.0*	-0.3	33.1	21.7	7.1	26.2*	i
CC(C)(C)c1ccc(-c2n[nH]c(=S)n2CCCN2CCOCC2)cc1	4.2	2.2	11.9	-2.1	4.4	18.1	nt	nt
COc1cccc(-c2ccc(NC(=O)C3CCCN(Cc4ccccn4)C3)cc2)c1 (stereo not drawn)	-13.8	nt	-18.7	18.8	nt	-45.1	106.4	i
COc1ccc(OC)c(NC(=O)COc2ccc(Br)cc2)c1	1.6	67.9*	-17.4	1.6	-0.7	-26.7	105.0	i
COc1cccc(C(=O)Nn2c(-c3cccs3)nc3ccccc3c2=O)c1OC	-19.5	-11.3	21.9	-10.0	16.9	11.1	nt	nt
CC(=O)Nc1ccc(-c2nnc(SCc3ccc(C)cc3)n2C)cc1	0.5	42.3*	-3.9	-6.2	-6.2	4.4	67.2	i
Cc1c(C(=O)NCc2ccc(F)cc2)sc(=O)n1Cc1ccc(Cl)c(Cl)c1	-1.4	nt	23.7	-41.6	nt	1.2	nt	nt
CCC1CCCCN1CCCNC(=O)c1ccc(/C=C2/Sc3ccccc3NC2=O)cc1 (stereo not drawn)	-2.9	43.9*	99.4*	5.6	28.4	-33.3	107.8	i
CC1(C(=O)NS(=O)(=O)c2ccccc2Cl)CCN1C(=O)c1ccccc1 (stereo not drawn)	-18.5	nt	-4.9	1.1	nt	12.3	nt	nt
Cn1c(N2CCN(c3ccccn3)CC2)nc2c1c(=O)n(Cc1ccc(Cl)cc1)c(=O)n2C	-7.8	127.0*	14.0	-5.8	9.2	14.4	23.4*	i
C[C@H]1CN([C@@H](C)CO)C(=O)CCCn2nncc2CO[C@H]1CN(C)C(=O)C1CC1	-1.3	nt	-7.5	-2.3	nt	0.3	nt	nt

From PubChem
